# Rows were chosen to be rich in hits. Some 3% of all compounds tested hit in one or more screens of this group.
# CTSL1 counter = blocks F. hepatica cathepsin L1 in PFM18AAP counter-screen; inhibition, % at 5.96 µM; recombinant F. hepatica cathepsin L1, Z-Leu-Arg-MCA fluorescence; 0.49% of 300,000 active; AID 1906;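 active = inhibition above the mean of all tested compounds plus 3 SD, set per screening campaign, cut at about 17% in these data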;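 also: 0% = plate median of test compound wells and 100% = 1 µM Z-Phe-Ala-diazomethylketone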
# PAFAH2 inh = inhibitors of human PAFAH2; inhibition, % at 3.39 µM; Q99487; 0.99% of 340,000 active; recombinant PAFAH2, FP-rhodamine activity probe, fluorescence polarization;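 active = inhibition above the mean over all tested compounds plus 3 SD, cut at about 30% in these data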;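 also: inhibitors block probe labeling of enzyme so polarization drops; 0% = enzyme with DMSO and 100% = wells lacking PAFAH2 protein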
# PAFAH1B3 inh = inhibitors of human PAFAH1B3 | recombinant PAFAH1B3, FP-rhodamine probe, fluorescence polarization | inhibition, % at 3.39 µM | 0.28% of 340,000 active | AID 492972;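 active = inhibition above the screen-wide average of all tested compounds plus 3 SD, cut at about 25% in these data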;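 also: 0% = enzyme with DMSO only and 100% = wells lacking PAFAH1B3 protein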
# Target sequence (Q15102 whole entry, looked up): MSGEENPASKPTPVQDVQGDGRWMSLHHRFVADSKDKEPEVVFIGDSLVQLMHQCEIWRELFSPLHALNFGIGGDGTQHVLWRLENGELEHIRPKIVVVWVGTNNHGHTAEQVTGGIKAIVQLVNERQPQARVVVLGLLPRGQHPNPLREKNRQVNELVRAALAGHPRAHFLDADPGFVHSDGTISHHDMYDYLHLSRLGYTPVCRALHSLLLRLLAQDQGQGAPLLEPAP
# PAFAH1B2 inh = inhibitors of human PAFAH1B2; P68402; recombinant PAFAH1B2, FP-rhodamine activity probe, fluorescence polarization; inhibition, % at 3.39 µM; 1.2% of 340,000 active; AID 492953;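 active = inhibition above the mean of all tested compounds plus 3 SD, cut at about 24% in these data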;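 also: 0% = enzyme with DMSO and 100% = wells lacking PAFAH1B2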
# Target sequence (P68402 whole entry, looked up): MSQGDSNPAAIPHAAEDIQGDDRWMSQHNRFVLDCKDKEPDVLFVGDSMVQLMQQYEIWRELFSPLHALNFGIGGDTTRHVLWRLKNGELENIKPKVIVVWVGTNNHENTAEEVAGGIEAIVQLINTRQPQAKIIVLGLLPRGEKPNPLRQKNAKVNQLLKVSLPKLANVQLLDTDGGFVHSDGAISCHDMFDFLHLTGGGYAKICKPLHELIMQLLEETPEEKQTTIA
# PP5 primary = inhibitors of human protein phosphatase 5 (PP5); P53041; purified PP5c, OMFP substrate fluorescence; inhibition, % at 6.7 µM; 0.18% of 320,000 active; AID 1987;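 active = inhibition above the campaign's mean inhibition across all tested compounds plus 3 SD, cut at about 9.5% in these data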;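 also: 0% = DMSO only and 100% = 100 µM cantharidin control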
# pPAFAH inh = pPAFAH (human) enzyme inhibition; recombinant pPAFAH, FP-rhodamine probe fluorescence polarization; inhibition, % at 3.39 µM; AID 463082; 1.5% of 330,000 active; Q13093;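 active = inhibition above the mean inhibition across the screen plus 3 SD, cut at about 25% in these data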;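 also: inhibitors block binding of the rhodamine activity-based probe so polarization drops; 0% = enzyme with DMSO and 100% = wells lacking pPAFAH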
# * = called active by the depositor; / = no result shown.
SMILES,CTSL1 counter,PAFAH2 inh,PAFAH1B3 inh,PAFAH1B2 inh,PP5 primary,pPAFAH inh
Cc1nc(S(=O)(=O)c2ccc(Cl)cc2)c(NCc2ccccc2)o1,28*,7,10,10,-1,3
CC(C1CC2CCC1C2)n1c(-c2ccco2)n[nH]c1=S (configuration not stated),4,10,4,27*,0,5
CCC[n+]1c2ccccc2cc2ccccc21,12,10,17,10,-4,4
COc1ccc(/C=C2\SC(=O)N(CCCC(=O)Nc3cc(Cl)ccc3C(=O)O)C2=O)cc1,/,3,2,38*,/,-4
O=C(COC(=O)c1cc(S(=O)(=O)N2CCOCC2)ccc1F)Nc1ccc2c(c1)OCO2,/,3,0,-1,/,8
CC(C)OC(=O)c1ccc(NCc2cc(O)ccc2O)cc1,/,8,10,7,/,/
COc1ccc(C(=O)OCC(=O)NCC2CCCO2)cc1 (configuration not stated),1,10,5,6,-2,4
O=C(O)/C=C/C(O)c1ccc(Cl)cc1 (configuration not stated),-12,6,-4,-3,2,0
Cc1[nH]n(-c2ncc(-c3ccccc3)s2)c(=O)c1C(c1ccc(Cl)cc1)C(C#N)C#N (configuration not stated),1,29,14,8,4,27*
CCOc1ccc(C=NNc2ccc(S(=O)(=O)Nc3ccccc3C(=O)O)cc2[N+](=O)[O-])cc1OC,/,29,13,11,/,25*
COc1ccc(NS(=O)(=O)c2cccc(C(=O)NCc3cccnc3)c2)cc1,2,6,3,3,0,27*
O=C1CCc2ccccc2N1,-5,4,-4,5,-1,6
CC(C)(C)c1ccc(C(=O)NNc2cc(N3CCCCC3)nc(N3CCCCC3)n2)cc1,0,-1,7,2,5,8
Cc1cc(CSc2nc(C)cc(=O)[nH]2)c2ncccc2c1,0,0,12,8,0,5
CC(C)OCCCNC(=O)C(Cc1ccccc1)NS(=O)(=O)c1ccc2c(c1)CCC(=O)N2 (configuration not stated),0,-3,5,0,0,4
CC(C)(C)S(=O)(=O)N1Cc2cc(=O)n(Cc3ccccc3)c(CCO)c2[C@H]1CCO,/,-2,14,-2,/,/
CCOc1ccc(CNS(=O)(=O)c2cc(-c3cc(C)no3)ccc2OC)cc1OC,1,3,-2,2,0,2
CC(NC(=O)COC(=O)C1CCN(c2ccc(C(F)(F)F)cn2)CC1)c1ccc(F)cc1 (configuration not stated),/,18,10,3,6,12
COc1ccc(/C=N/N2C(=O)CSC2=S)cc1Br,1,0,-9,-7,-1,29*
N#Cc1c(-c2ccccc2)nc(SCC(=O)Nc2ccc(OC(F)(F)Cl)cc2)[nH]c1=O,1,-4,14,79*,3,-7
C#CC(=O)N(c1ccc(OC)cc1OC)C(C(=O)NC1CCCC1)c1cccs1 (configuration not stated),30*,15,4,4,-1,5
CC(C)[C@H](NC(=O)C1(c2ccccc2)CCN(C(=O)OC(C)(C)C)CC1)C(=O)O,27*,-5,2,2,0,-4
O=S(=O)(NC1CCSc2ccccc21)c1ccc(Cl)nc1 (configuration not stated),-2,7,3,8,2,4
Cc1ccc(CNC(=O)COc2ccc(S(=O)(=O)N3CCOCC3)cc2)cc1,5,-5,4,3,-1,28*
Cc1nn(C)c(Oc2ccccc2)c1CCNS(=O)(=O)c1ccc(Cl)cc1,-1,21,3,25*,3,11
SMILES,CTSL1 counter,PAFAH2 inh,PAFAH1B3 inh,PAFAH1B2 inh,PP5 primary,pPAFAH inh
C=CCn1c(=O)n(CCOC)c(=O)c2sc3ccccc3c21,1,2,-4,5,1,28*
COc1cc(/C=C/C(=O)OCC(=O)NC2CCCCCCC2)ccc1O,/,76*,-8,5,/,27*
CCOc1ccc(NS(=O)(=O)c2cccc(C(=O)N3CCN(C/C=C/c4ccccc4)CC3)c2)cc1,/,3,-3,10,/,/
O=C(CCS(=O)(=O)Cc1ccccc1)NCCc1ccccc1,0,-2,11,1,-2,9
COc1ccc(C(=O)O/N=C(\N)c2ccccc2Cl)cc1OC,-3,7,8,5,0,7
O=C(CNC(c1ccccc1)c1ccccc1)Nc1ccccc1Br,4,6,-3,4,0,32*
CN1CCC(N(C)C(=O)/C(C#N)=C\c2ccc(OC(F)F)cc2)CC1,/,5,5,0,/,/
COc1ccc(S(=O)(=O)Nc2c(C)n(C)n(-c3ccccc3)c2=O)cc1C(=O)O,/,-5,6,3,/,/
Cn1cc(S(=O)(=O)Nc2ccc(F)c(Cl)c2)c(=O)n(C)c1=O,2,7,-5,6,-1,2
Cc1nc(SCCC(=O)O)c2cc(-c3ccccc3)sc2n1,2,-2,-3,50*,1,2
C[C@H](CO)N1C[C@H](C)[C@@H](CN(C)Cc2ccc(C(=O)Nc3ccccc3N)cc2)Oc2c(NC(=O)C3CCCCC3)cccc2C1=O,/,-4,7,4,/,7
CC/C(=N\OC(=O)c1ccc(OC(C)C)cc1)c1ccc(C)cc1,2,9,0,1,4,29*
CC(=O)OCC1=C(C(=O)O)N2C(=O)C(NC(=O)c3ccc(COc4cccc(Cl)c4Cl)o3)C2SC1 (configuration not stated),-1,12,8,9,0,30*
CC(C)(C)C1N=C(c2ccc3ccccc3c2)OC1=O (configuration not stated),/,0,11,6,2,1
CCC1=C(c2ccc(C)cc2)S(=O)(=O)N=C1N1CCC(C(=O)NCCCN2CCCCC2C)CC1 (configuration not stated),2,-6,5,-1,0,4
O=C(CCN1C(=O)/C(=C/c2ccccc2Cl)SC1=S)NC1=NCCS1,-3,5,-4,34*,2,6
Cc1ccccc1NS(=O)(=O)c1ccc(C(=O)N2CC(C)OC(C)C2)cc1 (configuration not stated),-1,6,6,9,0,13
Cc1nonc1CN(C)C(=O)c1cc(COc2ccc(F)cc2Cl)on1,3,-6,14,-6,4,26*
O=C(CNC(=O)c1ccco1)OCN1C(=O)c2ccccc2C1=O,28*,-4,-3,6,-1,0
CCNC(=O)NC(=O)COC(=O)c1cccc(NS(=O)(=O)/C=C/c2ccccc2)c1,-1,4,-8,1,2,4
